# Results: the supplement of paper PMC7156485
# Counter-ions that a name gives are not always drawn. ± gives the standard deviation of the averaged measurements.
# Columns and labels:
# Settings in all cases: concentration: 10 µM; 24 h
# [1] = tested on: HCC1569; test: cell number relative to DMSO (% of DMSO); higher = more cells (less growth inhibition / toxicity)
# Outline: (§1)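 Cell number or H1.0 nuclear intensity appears as percent of the plate control, based on the median of replicates. Measurements came from HCC1569 and TDF cells exposed in triplicate to compounds at 10 µM for 24 h at 37 °C, then imaged in six fields per well at ×10. Positional effects were smoothed out of HCC1569 values.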
# [2] = tested on: TDF; test: as above
# Outline: as §1
# [3] = tested on: TDF; test: H1.0 immunofluorescence intensity relative to DMSO (% of DMSO); higher = stronger H1.0 induction, active = 120 or more
# Outline: as §1
# [4] = tested on: HCC1569; test: H1.0 immunofluorescence intensity relative to DMSO (% of DMSO); higher = stronger H1.0 induction, active = 140 or more
# Outline: as §1
# 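For H1.0 immunofluorescence intensity relative to DMSO in this document: TDF is a line of transformed human dermal fibroblasts of mesenchymal origin.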
# 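For cell number relative to DMSO in this document: TDF denotes transformed human dermal fibroblasts of mesenchymal origin.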
Structure (SMILES),cell number [1],cell number [2],H1.0 immunofluorescence intensity [3],H1.0 immunofluorescence intensity [4]
COCC(=O)OC1(CCN(C)CCCc2nc3ccccc3[nH]2)CCc2cc(F)ccc2C1C(C)C.Cl.Cl (stereo unspecified) [Mibefradil dihydrochloride],84.2,90.1,111 (inactive),124 (inactive)
CCC(CO)Nc1nc(NCc2ccccc2)c2ncn(C(C)C)c2n1 (stereo unspecified) [Roscovitine],93.4,99,93.9 (inactive),103 (inactive)
"O=[N+]([O-])c1ccc(S(=O)(=O)NCc2ccccc2)c([N+](=O)[O-])c1 [N-Benzyl-2,4-dinitrobenzenesulfonamide]",79,58.4,117 (inactive),123 (inactive)
CCN(CC)CCOCCOC(=O)C1(c2ccccc2)CCCC1.O=C(O)CC(O)(CC(=O)O)C(=O)O [Carbetapentane citrate],86.4,89,107 (inactive),97.4 (inactive)
CC1=C(C)C(=O)C(C(CCCCCC(=O)O)c2ccccc2)=C(C)C1=O (stereo unspecified) [Seratrodast],107,104,99.3 (inactive),82.5 (inactive)
COc1cc2c(cc1O)CCC1C2CCC2(C)C(O)CCC12 (stereo unspecified) [2-methoxyestradiol],54.3,11.5,156 (active),156 (active)
Cc1ccc(C(=O)c2ccc(CC(=O)O)n2C)cc1 [Tolmetin],101,99,104 (inactive),104 (inactive)
CC(C(=O)O)c1cccc(Oc2ccccc2)c1 (stereo unspecified) [Fenoprofen],102,101,94.2 (inactive),120 (inactive)
COc1ccc2[nH]cc(CCNC(C)=O)c2c1 [Melatonin],101 ± 3.5,99.5 ± 3,93.4 (inactive),93.4 (inactive)
"CN1C(=O)CCC1c1cccnc1 (single isomer, unassigned; (-)) [(-)-Cotinine]",102 ± 1.1,112 ± 5.4,93.5 (inactive),93 (inactive)
COc1ccc2c(c1)CC[C@@H]1[C@@H]2CC[C@]2(C)[C@@H](NCCCCCCN3C(=O)C=CC3=O)CC[C@@H]12.O,97.6,109,99.9 (inactive),107 (inactive)
COc1cc2ncc(-c3ccccc3)nc2cc1OC,100,94.5,94 (inactive),107 (inactive)
CC(C)(Sc1ccc(CCN(CCCCC2CCCCC2)C(=O)NC2CCCCC2)cc1)C(=O)O,101,107,95.7 (inactive),87.6 (inactive)
NS(=O)(=O)c1cc2c(cc1Cl)NCNS2(=O)=O [Hydrochlorothiazide],105,107,90.9 (inactive),89.9 (inactive)
CCOc1cc2ncnc(Nc3cccc(Br)c3)c2cc1OCC [Compound 56],76.2,94,92.6 (inactive),144 (active)
CCCCC#Cc1nc(N)c2ncn(C3OC(C(=O)NCC)C(O)C3O)c2n1 (stereo unspecified),93.3,99.3,95.2 (inactive),110 (inactive)
"CC(=O)C(C)=O [2,3-Butanedione]",103,103,85.8 (inactive),92.3 (inactive)
CC(=O)c1ccc(S(=O)(=O)NC(=O)NC2CCCCC2)cc1 [Acetohexamide],105,107,102 (inactive),109 (inactive)
COc1ccc(-c2cc(=O)c3ccc(O)cc3o2)cc1 [Pratol],98.5,87.4,94 (inactive),105 (inactive)
Cc1ccccc1C(C(=O)NC1CCCCC1)N(C(=O)Cn1ccnc1C)c1cccc(F)c1 (stereo unspecified),94.3,106,95.3 (inactive),105 (inactive)
CCCCCC(O)C=CC=CC=CC(O)CC=CCCCC(=O)O (stereo unspecified),101,100,94.8 (inactive),107 (inactive)
CC1(C)SC2C(NC(=O)C(N)c3ccc(O)cc3)C(=O)N2C1C(=O)O (stereo unspecified) [Amoxicillin],107,103,105 (inactive),104 (inactive)
"OC[C@@H](O)[C@H]1NC[C@@H](O)[C@H]1O [1,4-Dideoxy-1,4-imino-D-mannitol hydrochloride]",99.9,104,87.9 (inactive),90.9 (inactive)
Oc1cc2c(cc1O)CN(C(=S)NCCc1ccc(Cl)cc1)CCC2 [Capsazepine],106,112,91.8 (inactive),86.2 (inactive)
